PAFAH1B3 inh – inhibitors of human PAFAH1B3; Q15102; inhibition, % at 3.39 µM; 340,000 compounds, 0.28% hits; recombinant PAFAH1B3, FP-rhodamine probe, fluorescence polarization; AID 492972;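 active means inhibition above the screen-wide average of all tested compounds plus 3 SD, cut at about 25% in these data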
PAFAH1B2 inh – inhibitors of human PAFAH1B2; P68402; recombinant PAFAH1B2, FP-rhodamine activity probe, fluorescence polarization; inhibition, % at 3.39 µM; 340,000 compounds, 1.2% hits;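 active means inhibition above the mean of all tested compounds plus 3 SD, cut at about 24% in these data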
PP5 primary – blocks human protein phosphatase 5 activity; P53041; purified PP5c, OMFP substrate fluorescence; inhibition, % at 6.7 µM; 320,000 compounds, 0.18% hits; AID 1987;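 active means inhibition above the campaign's mean inhibition across all tested compounds plus 3 SD, cut at about 9.5% in these data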
pPAFAH FP inh – inhibitors of human plasma PAF acetylhydrolase (pPAFAH). Q13093. recombinant pPAFAH, FP-rhodamine probe fluorescence polarization. inhibition, % at 3.39 µM. 330,000 compounds, 1.5% hits. AID 463082;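 active means inhibition above the mean inhibition across the screen plus 3 SD, cut at about 25% in these data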;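 further: inhibitors block binding of the rhodamine activity-based probe so polarization drops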
PP1 counter – counter-screen for PP5 inhibitors: inhibitors of human PP1-alpha | P62136 | AID 2235 | 320,000 compounds, 0.9% hits | purified PP1alpha, OMFP fluorescence | inhibition, % at 6.7 µM;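 active means inhibition above the mean inhibition of all tested compounds plus 3 SD, computed separately for each screening campaign, cut at about 15% in these data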
Target sequence (P62136 whole entry, looked up): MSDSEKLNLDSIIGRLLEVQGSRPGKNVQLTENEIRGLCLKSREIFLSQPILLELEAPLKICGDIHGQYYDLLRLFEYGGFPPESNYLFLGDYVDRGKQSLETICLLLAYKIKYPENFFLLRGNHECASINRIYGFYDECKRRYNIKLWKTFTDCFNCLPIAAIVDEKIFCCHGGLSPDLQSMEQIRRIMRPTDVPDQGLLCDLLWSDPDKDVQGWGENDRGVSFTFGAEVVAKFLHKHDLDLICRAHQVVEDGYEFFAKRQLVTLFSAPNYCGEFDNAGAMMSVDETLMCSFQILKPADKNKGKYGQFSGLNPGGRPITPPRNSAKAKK
PAFAH2 inh – PAFAH2 (human) inhibition. Q99487. 340,000 compounds, 0.99% hits. inhibition, % at 3.39 µM. recombinant PAFAH2, FP-rhodamine activity probe, fluorescence polarization;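 active means inhibition above the mean over all tested compounds plus 3 SD, cut at about 30% in these data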;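 further: inhibitors block probe labeling of enzyme so polarization drops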
Large screens that a line does not name were inactive. Hits are enriched below; roughly 3.4% of the tested compounds scored in any of these assays.

Cc1ccc(SCC(=O)OCC(=O)NCc2cccs2)cc1	PAFAH1B2 inh 27.9
O=C1c2ccccc2C(=O)c2c(Nc3ccc(CCO)cc3)ccc(O)c21	pPAFAH FP inh 31.5
O=C(Nc1ccncc1)C1(c2ccccc2)CCCC1	PAFAH1B2 inh 27.0
COc1cccc(CNC(=O)CCc2nnc(C3CCCCC3)o2)c1	none
CC(C)(C)OC(=O)NCCCC[C@H](NC(=O)c1[nH]cnc1C(=O)N[C@@H](Cc1ccccc1)C(=O)OC(C)(C)C)C(=O)OC(C)(C)C	PP1 counter 15
C#CCn1c(=NC(=O)c2ccc(Br)s2)sc2cccc(OC)c21	PP1 counter 16
Cc1ccc(CCP(=O)(O)CN2CCOCC2)cn1	none
Cc1ccc(C(=O)Nc2ncc(Cc3ccc(F)cc3)s2)o1	PAFAH1B2 inh 28.2
CC(CNS(=O)(=O)c1ccc2c(c1)NC(=O)CCS2)c1ccccc1 (stereo not drawn)	PAFAH1B2 inh 39.1, pPAFAH FP inh 26.7
COc1cccc(NC(=O)C(NCC2CCCCC2)c2ccccc2)c1 (stereo not drawn)	none
Cc1ccc(S(=O)(=O)N2CCOCC2)cc1NC(=O)COC(=O)c1cncc(Br)c1	none (no result: PP5 primary, PP1 counter)
CC(=O)Cc1nsc(NC(=O)c2ccc(-c3ccc(Cl)c(Cl)c3)o2)n1	none
CCN1C(=O)/C(=C2\C=Cc3ccccc3N2CC)OC1=S	none
CCCCNC(=O)C1COc2ccccc2O1 (stereo not drawn)	none
NS(=O)(=O)c1ccc(NC2(C(=O)O)CCCC2)cc1	none
N#CC1=C(N)Oc2cc(N)ccc2C1c1ccc(F)cc1F (stereo not drawn)	pPAFAH FP inh 27
CSCCC(NS(=O)(=O)c1ccc(Cl)cc1)C(=O)OCc1c(Cl)cccc1Cl (stereo not drawn)	PAFAH1B2 inh 27
O=C1ON=C(c2ccccc2)/C1=C/c1ccc(O)cc1	none
CCOc1ccc(S(=O)(=O)Nc2nc3ccccc3nc2Nc2ccc(N3CCOCC3)cc2)cc1	pPAFAH FP inh 32.8
O=C(CSc1ccc(Cl)cc1)Nc1ccccc1N1CCN(C(=O)c2ccc(Cl)cc2)CC1	PP1 counter 15.2
Cc1cc(SCC(=O)N/N=C/c2ccc(O)cc2O)nc2ccccc12	none
CCOC(=O)CSc1nc2ccc(N3CCOCC3)cc2c(=O)n1Cc1ccc2c(c1)OCO2	pPAFAH FP inh 32.1 (no result: PAFAH1B3 inh, PAFAH1B2 inh, PAFAH2 inh)
CC[C@]12c3[nH]c4cc(CCC(=O)N(C)C)ccc4c3CCN1C(=O)[C@@H](CC(=O)NCCN1CCOCC1)C[C@@H]2C(=O)N1CCN(C(=O)C2CC2)CC1	none (no result: PP5 primary, PP1 counter)
CCS(=O)(=O)c1ccc(O)c(NC(=O)COc2ccc(Br)cc2)c1	PAFAH1B2 inh 34, PAFAH2 inh 80
Cc1ccc(N2C(=O)c3ccccc3C2=O)cc1	none
COc1ccc([C@@H]2CC=C(C(=O)O)[C@H](c3ccc(F)cc3)N2S(=O)(=O)c2ccc(Cl)cc2)cc1	PAFAH1B2 inh 29
NC(=S)N=Nc1c(O)n(CCCl)c2ccc(Br)cc12	PAFAH1B2 inh 32
CN(C1CCCCC1)S(=O)(=O)c1ccc(C(=O)O)cc1	none
O=C(/C=C/c1ccc(OCCCF)cc1)NCc1cccc(Cl)c1	none
COC(=O)COc1ccc(/C=C2/NC(=O)N(CC(=O)OC)C2=O)cc1	none
Cc1ccc(CSC2=NCCN2C(=O)c2ccco2)cc1	none
N#CCCN(C(=O)COC(=O)CCC(=O)c1ccc(F)cc1)c1ccccc1	none
COc1ccccc1NS(=O)(=O)c1cc(C(=O)NCC2CCCO2)ccc1C (stereo not drawn)	none
O=c1c2cc(NC(=S)NC3CCCC3)ccc2nc2n1CCCCC2	none
CCCCN(CCCNC(=O)C1CCN(S(=O)(=O)N2CCOCC2)CC1)c1ccccc1	pPAFAH FP inh 28.2
CC(=O)Nc1cccc(/C(C)=N/Nc2ccc(S(=O)(=O)Nc3ccccc3C(=O)O)cc2[N+](=O)[O-])c1	PAFAH1B2 inh 33.1, PAFAH2 inh 38.3 (no result: PP5 primary, pPAFAH FP inh, PP1 counter)
O=C(CSc1ccc(S(=O)(=O)N2CCCC2)cn1)Nc1ccc([N+](=O)[O-])cc1C(F)(F)F	PAFAH1B2 inh 27 (no result: PP5 primary, pPAFAH FP inh, PP1 counter)
Oc1ccc(/C=N/Nc2ncnc3c2ncn3Cc2ccccc2)cc1O	pPAFAH FP inh 30.4
COc1ccc(CC(=O)NCc2ccco2)cc1OC	none

Source: PubChem BioAssay (The Scripps Research Institute Molecular Screening Center)
